PubChem BioAssay (NCATS)
Records with an inconclusive call do not appear. Calls of active or inactive are those of the source. Unless noted, the call rests on the fitted dose curve; in most records, active means well fitted curve in the direction sought with a large enough effect; inconclusive means small, poorly fitted or top-dose-only effect, or another doubt; inactive means no such curve, though single readings can be large; an effect the other way counts as inactive or inconclusive.

What was measured:
[1] = qHTS of Nrf2 Activators: LOPAC Validation (AID 624149)
Method in brief: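 Following overnight seeding in 5% FBS OPTI-MEM, AREc32_Fluc cells receive compounds for a 24 hr incubation at 37 deg C with 5% CO2. Steady-Glo is added, and after 30 min at RT luminescence is recorded.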

[2] = target: Arylsulfatase A (Homo sapiens) (UniProt P15289); assay: qHTS screen for enhancers of Arylsulfatase A (ASA1): LOPAC Validation Assay (AID 720538)
Method in brief: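 First, ASA-I179S fibroblasts from an MLD patient adhered for 6 hrs. Next, compounds were added for 48h. Then pNCS substrate (0.5mM final) with lysis buffer reacted 14h at room temperature before NaOH stop and fluorescence measurement.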

[3] = qHTS for compounds that reverse cellular toxicity of Amyloid beta (A-beta) peptide in yeast: LOPAC Validation Assay (AID 720559)
Method in brief: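 Activity is expressed relative to DMSO and an equimolar ferric chloride/clioquinol mix. Compounds were pinned into medium with A-beta-expressing yeast, grown 48 hr at 30 C, then read by absorbance at 600 nm.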

[4] = qHTS for Activators of Parkin Expression: LOPAC Validation Assay (NLuc Reporter) (AID 720572)
Method in brief: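 Cells harboring the Parkin-promoter coincidence reporter were treated for 24 h at seven concentrations. NLuc output was measured sequentially after the FLuc channel and scaled between DMSO and positive control values.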

[5] = qHTS for Activators of Parkin Expression: LOPAC Validation Assay (FLuc Reporter) (AID 720573)
Method in brief: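 A neuronal cell line harbouring FLuc and NLuc reporters behind the Parkin promoter was exposed to compounds for 24 h. Firefly luciferase signal, measured after 10 min with detection reagent, was scaled to DMSO and positive-control wells.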

[6] = target: T1, Hexokinase-4 (Homo sapiens) + Glucokinase regulatory protein (Homo sapiens) (UniProt P35557+Q14397); assay: qHTS assay for inhibitors of recombinant human GCK-GKRP interaction: Diaphorase-coupled assay (AID 743205)
Method in brief: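 Inhibitors of the GCK–GKRP complex relieve GKRP suppression of GCK, detected through a G6PDH–diaphorase cascade reducing resazurin. Human GST-GCK and FLAG-GKRP are used at 10 nM with 5 mM glucose and 0.4 mM ATP.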

[7] = target: T1, Hexokinase-4 (Homo sapiens) + Glucokinase regulatory protein (Homo sapiens); assay: qHTS assay for inhibitors of recombinant human GCK-GKRP interaction: ADP-Glo assay (AID 743206)
Method in brief: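 Pin-transferred compounds meet a 15 nM GST-GCK/15 nM FLAG-GKRP/2 uM S6P mix (dispense concentrations). ATP is then added to 0.4 mM final with 5 mM glucose, and the reaction runs 60 min at room temperature. ADP is quantified luminescently.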

[8] = target: T1, Hexokinase-4 (Homo sapiens) + Glucokinase regulatory protein (Homo sapiens); assay: qHTS assay for inhibitors of recombinant human GCK-GKRP interaction: HTRF assay (AID 743207)
Method in brief: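 Steps: dispense GCK–GKRP complex (5 nM each, GST- and FLAG-tagged) with 2 uM S6P; pin in compounds; add XL665/Eu-cryptate-labelled antibodies; incubate 60 min at room temperature; read time-resolved FRET at 665 and 615 nm.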

[9] = Natriuretic polypeptide receptor (hNpr1) antagonism - Pilot counterscreen GloSensor control cell line (AID 1347045; calls by dose curve)
Method in brief: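 The SNP-driven cGMP luminescence signal (50 uM, 20 min, room temperature) was measured in GloSensor HEK293 control cells. Compounds were tested as a LOPAC titration series and preincubated for 30-50 min.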

[10] = target: Atrial natriuretic peptide receptor 1 (Homo sapiens) (UniProt P16066); assay: Natriuretic polypeptide receptor (hNpr1) antagonism - Pilot screen (AID 1347049; calls by dose curve;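 further: HEK293 cells with hNpr1 and GloSensor cGMP luciferase stimulated by 0.1 nM hNppA; agonist-evoked cGMP luminescence read 20 min after hNppA addition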)
Method in brief: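 Cells expressing receptor plus cGMP biosensor are seeded and incubated overnight at 37C, then loaded with GloSensor reagent (2% final) at room temperature for 2 h. Library compounds go on for 30 min. A pre-read precedes agonist (hNppA, 0.1 nM final) and a 20-min readout.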

[11] = target: Atrial natriuretic peptide receptor 2 (Homo sapiens) (UniProt P20594); assay: Natriuretic polypeptide receptor (hNpr2) antagonism - Pilot subtype selectivity assay (AID 1347050; calls by dose curve)
Method in brief: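 Read-out: GloSensor luminescence (CCD imager), baseline vs post-stimulation. HEK293 cells expressing hNpr2; compounds pre-incubated 30-50 min at ambient temperature; hNppC 1 nM final, 20 min.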

[12] = target: T2, Tyrosine-protein phosphatase non-receptor type substrate 1 (Homo sapiens) + Leukocyte surface antigen CD47 (Homo sapiens) (UniProt P78324+Q08722); assay: CD47-SIRPalpha protein protein interaction - LANCE assay qHTS validation (AID 1347057; active means well fitted curve in the direction sought with a large enough effect in the signal ratio, with a control signal flat, not every such curve was filed as active; the % refers to the signal ratio)
Method in brief: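 Inhibition of soluble CD47/SIRPalpha ectodomain association by titrated compounds, measured as 665/615 nm time-resolved FRET ratio after sequential 30 min room-temperature incubations.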

[13] = target: T2, Tyrosine-protein phosphatase non-receptor type substrate 1 (Homo sapiens) + Leukocyte surface antigen CD47 (Homo sapiens); assay: CD47-SIRPalpha protein protein interaction - HTRF assay qHTS validation (AID 1347058; active means well fitted curve in the direction sought with a large enough effect in the signal ratio, not every such curve was filed as active; the % refers to the signal ratio)
Method in brief: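 Soluble extracellular domains (6His-CD47, Avi-tag-biotinylated SIRPalpha) in PBS pH 7.4 with 0.05% IGEPAL CA-630. Compounds were preincubated 30 min at RT with CD47 and anti-His-Eu, then SIRPalpha and SAV-XL665 were added. TR-FRET 665/615 ratio.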

[14] = target: T2, Tyrosine-protein phosphatase non-receptor type substrate 1 (Homo sapiens) + Leukocyte surface antigen CD47 (Homo sapiens); assay: CD47-SIRPalpha protein protein interaction - Alpha assay qHTS validation (AID 1347059);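 further: bead proximity luminescence from CD47 binding SIRPalpha after compound preincubation with SIRPalpha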
Method in brief: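 In PBS (pH 7.4) with 0.05% IGEPAL CA-630, compound is preincubated with biotin-Avi-SIRPalpha ectodomain before His-CD47 ectodomain and affinity beads are added. Light-protected room-temperature incubations; AlphaScreen readout.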

[15] = target: Parathyroid hormone/parathyroid hormone-related peptide receptor (Homo sapiens) (UniProt Q03431); assay: qHTS for PTHR1 Agonists: Optimization Screen against the NCGC LOPAC library (AID 1347079);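 further: GloSensor cAMP luminescence in HEK-293 GP2 cells expressing human PTHR1 with IBMX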
Method in brief: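 Signal increase flags agonism. GP2 cells, derived from HEK-293, express human PTHR1 and a GloSensor cAMP construct.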

[16] = target: N-terminal Xaa-Pro-Lys N-methyltransferase 1 (Homo sapiens) (UniProt Q9BV86); assay: qHTS Assay for Inhibitors of N-terminal methyltransferase 1 (NTMT1): LOPAC validation of the NTMT1 SAHH-coupled ThioGlo3 Assay (AID 1347143);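 further: SAH from peptide methylation measured as thiol fluorescence via SAHH coupling and ThioGlo3; potency means the concentration at half of the fitted maximal effect; nearly all actives have a fitted effect of over 70% in size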
Method in brief: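 In this qHTS pilot against the LOPAC set, 125nM NTMT1 met compounds tested at multiple concentrations, and fluorescence was normalized to background.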

[17] = qHTS to identify inhibitors of the type 1 interferon - major histocompatibility complex class I in skeletal muscle: primary screen against the NCATS LOPAC collection (AID 1347405);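 further: human myoblasts with HiBiT tag on endogenous HLA-B stimulated by IFN-beta; lytic HiBiT luminescence reporting HLA-B protein level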
Method in brief: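 IFN-beta-stimulated (4 ng/ml) HLA-B HiBiT knock-in myoblasts, compound-treated 24 hrs up to 46 uM final; signal via LgBiT complementation and furimazine luminescence.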

[18] = qHTS for inhibitors of adenylyl cyclases using a fission yeast platform: a pilot screen against the NCATS LOPAC library (AID 1347410)
Method in brief: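 Growth medium went into the plates first, then compounds were pinned (final up to 57 µM), then CHP2027 yeast were added. Plates were incubated overnight (18 h) at 30C in the dark, and GFP was measured by laser scanning cytometry.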

[19] = Validation qHTS assay for inhibitors of Activation Induced Cytidine Deaminase (AID): UDG Counterscreen signal (AID 1347427)
Method in brief: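 Fluorescence at 560 nm excitation, 665 nm emission reports UDG signal after 250 mM NaOH (2x) addition and 30 min. Enzymes (AID 1 uM, UDG 2 U/mL, at 4/3x) preincubated 10 min with compound, then 4 h with 4x 250 nM DJC20/DJC23 substrate at room temperature.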

[20] = target: Single-stranded DNA cytosine deaminase (Homo sapiens) (UniProt Q9GZX7); assay: Validation qHTS assay for inhibitors of Activation Induced Cytidine Deaminase (AID): AID signal (AID 1347429)
Method in brief: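 Compounds (up to 114 uM final) are tested against AID plus UDG using DJC20/DJC23 FRET substrate. Reactions incubate 4 hr at room temperature, receive NaOH for 30 min, and are read at Ex 540/Em 590 nm.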

[21] = target: Calcium and integrin-binding protein 1 (Homo sapiens) (UniProt Q99828); assay: Validation qHTS for Identification of Calcium Integrin Binding protein 1 (CIB1) Competitor (AID 1508618)
Method in brief: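 CIB1-GST (1 uM final) in 5 mM HEPES pH 7.4, 125 mM NaCl, 5 mM CaCl2, 0.01% Tween20 was preincubated 15 min at room temperature with compound (up to 114 uM), then FITC-alphaIIb peptide (100 nM) added for 15 min; fluorescence polarization read.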

[22] = Primary qHTS for small molecule stabilizers of the endoplasmic reticulum resident proteome: Secreted ER Calcium Modulated Protein (SERCaMP) assay (AID 1508630)
Method in brief: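 The SH-SY5Y reporter protocol was run at 3 concentrations up to 38.3 uM (primary) or 11 concentrations (follow-up): 16 h compound, 100 nM thapsigargin for 4 h, then extracellular luciferase luminescence.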

Papain (Carica papaya) = Papain (Carica papaya) (UniProt P00784); assay: Primary qHTS assay for inhibitors of the protease papain (AID 1645873);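 further: papain turnover of Z-FR-AMC read as the AMC fluorescence gain over 10 min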
[23] = target: Catechol O-methyltransferase (Homo sapiens) (UniProt P21964); assay: Confirmatory Screen for Target Class Profiling of Small Molecule Inhibitors of Methyltransferases (AID 1745852); settings: MTase-Glo luminescence, SAH detection, recombinant enzyme; measured here: COMT max response; stronger effect = lower value
[24] = target: Guanidinoacetate N-methyltransferase (Homo sapiens) (UniProt Q14353); assay: as above; settings: activity change, negative = inhibition: at 57.3 µM (top of the series) unless noted
[25] = target: Nicotinamide N-methyltransferase (Homo sapiens) (UniProt P40261); assay: as above; settings: MTase-Glo luminescence, SAH detection, recombinant enzyme; measured here: NNMT max response; stronger effect = lower value
[26] = target: Phenylethanolamine N-methyltransferase (Homo sapiens) (UniProt P11086); assay: as above; settings: MTase-Glo luminescence, SAH detection, recombinant enzyme; measured here: PNMT max response; stronger effect = lower value
[27] = target: Glutathione peroxidase 1 (Homo sapiens) (UniProt P07203); assay: Primary qHTS Assay for Inhibitors of Recombinant Selenoprotein Glutathione Peroxidase 1 (GPX1) (AID 1845191); further: nearly all actives have a fitted effect of over 65% in size
Method in brief: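 GPX1 10 nM, GR 100 nM, GSH 1 mM, NADPH 0.5 mM, CHP 0.5 mM (final). 30-min cpd preincubation, RT. Ex340/Em450 read t=0, t=15 min.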

[28] = target: Phospholipid hydroperoxide glutathione peroxidase GPX4 (Homo sapiens) (UniProt P36969); assay: Primary qHTS Assay for Inhibitors of Recombinant Selenoprotein Glutathione Peroxidase 4 (GPX4) (AID 1845192); settings: outcome: dose series up to 50 µM unless noted; further: nearly all actives have a fitted effect of over 65% in size
Method in brief: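 qHTS, GR-coupled: GPX4 200 nM + cpd 30 min RT → GSH 1 mM, NADPH 0.5 mM, GR 100 nM → CHP 0.5 mM start; fluor 340/450 at t0 and t15 min; no-enzyme wells as control.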

T1 sequence (P35557 whole entry, looked up): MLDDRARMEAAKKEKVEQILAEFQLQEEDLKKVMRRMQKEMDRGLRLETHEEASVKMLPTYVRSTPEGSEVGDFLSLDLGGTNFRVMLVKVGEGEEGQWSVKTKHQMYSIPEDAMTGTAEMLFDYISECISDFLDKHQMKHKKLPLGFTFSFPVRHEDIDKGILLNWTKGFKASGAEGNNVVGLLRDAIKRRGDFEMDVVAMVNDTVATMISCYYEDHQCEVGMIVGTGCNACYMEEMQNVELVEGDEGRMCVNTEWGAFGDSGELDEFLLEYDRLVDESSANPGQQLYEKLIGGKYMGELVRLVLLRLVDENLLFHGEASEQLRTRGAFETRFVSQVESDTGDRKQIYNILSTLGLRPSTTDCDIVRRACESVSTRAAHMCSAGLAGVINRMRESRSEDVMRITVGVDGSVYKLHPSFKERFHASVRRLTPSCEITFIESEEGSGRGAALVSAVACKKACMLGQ
T1 sequence (Q14397 whole entry, looked up): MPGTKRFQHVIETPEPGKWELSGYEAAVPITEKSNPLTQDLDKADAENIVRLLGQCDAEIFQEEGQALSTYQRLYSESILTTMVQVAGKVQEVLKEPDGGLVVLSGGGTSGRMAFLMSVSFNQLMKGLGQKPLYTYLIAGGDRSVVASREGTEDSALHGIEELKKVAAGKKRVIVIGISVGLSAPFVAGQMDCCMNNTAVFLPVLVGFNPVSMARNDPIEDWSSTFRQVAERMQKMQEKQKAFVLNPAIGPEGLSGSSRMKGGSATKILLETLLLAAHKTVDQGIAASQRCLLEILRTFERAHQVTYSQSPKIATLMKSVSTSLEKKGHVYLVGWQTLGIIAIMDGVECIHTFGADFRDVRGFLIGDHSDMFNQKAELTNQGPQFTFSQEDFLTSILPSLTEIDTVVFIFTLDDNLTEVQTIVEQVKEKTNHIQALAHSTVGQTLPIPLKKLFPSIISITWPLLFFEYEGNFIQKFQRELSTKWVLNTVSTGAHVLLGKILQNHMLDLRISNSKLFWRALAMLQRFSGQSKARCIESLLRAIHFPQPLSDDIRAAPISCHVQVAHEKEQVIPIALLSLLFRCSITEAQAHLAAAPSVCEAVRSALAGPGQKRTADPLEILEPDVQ
T2 sequence (P78324 whole entry, looked up, the tested form may be a part): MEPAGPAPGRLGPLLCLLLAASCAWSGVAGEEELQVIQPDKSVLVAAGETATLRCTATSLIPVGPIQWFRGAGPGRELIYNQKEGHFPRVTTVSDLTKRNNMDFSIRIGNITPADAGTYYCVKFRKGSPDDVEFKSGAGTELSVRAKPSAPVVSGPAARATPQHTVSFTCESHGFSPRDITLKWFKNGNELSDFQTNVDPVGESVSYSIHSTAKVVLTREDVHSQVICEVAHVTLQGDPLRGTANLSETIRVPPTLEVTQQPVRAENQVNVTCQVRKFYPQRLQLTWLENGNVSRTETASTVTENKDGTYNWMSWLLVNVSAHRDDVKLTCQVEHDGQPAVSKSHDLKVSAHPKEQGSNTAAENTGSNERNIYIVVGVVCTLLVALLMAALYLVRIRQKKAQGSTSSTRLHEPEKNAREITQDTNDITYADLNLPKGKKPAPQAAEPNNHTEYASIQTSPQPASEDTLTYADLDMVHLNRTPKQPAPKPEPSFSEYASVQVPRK
T2 sequence (Q08722 whole entry, looked up, the tested form may be a part): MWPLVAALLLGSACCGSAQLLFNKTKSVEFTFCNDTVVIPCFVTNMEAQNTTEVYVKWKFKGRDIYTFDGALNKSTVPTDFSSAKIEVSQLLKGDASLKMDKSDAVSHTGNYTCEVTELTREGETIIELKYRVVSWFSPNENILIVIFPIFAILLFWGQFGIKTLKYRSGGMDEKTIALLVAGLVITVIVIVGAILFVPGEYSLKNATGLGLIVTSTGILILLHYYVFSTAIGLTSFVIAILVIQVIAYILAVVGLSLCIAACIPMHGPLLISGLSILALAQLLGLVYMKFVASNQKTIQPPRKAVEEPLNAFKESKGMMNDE
Sequence of Parathyroid hormone/parathyroid hormone-related peptide receptor (Homo sapiens) (Q03431 whole entry, looked up): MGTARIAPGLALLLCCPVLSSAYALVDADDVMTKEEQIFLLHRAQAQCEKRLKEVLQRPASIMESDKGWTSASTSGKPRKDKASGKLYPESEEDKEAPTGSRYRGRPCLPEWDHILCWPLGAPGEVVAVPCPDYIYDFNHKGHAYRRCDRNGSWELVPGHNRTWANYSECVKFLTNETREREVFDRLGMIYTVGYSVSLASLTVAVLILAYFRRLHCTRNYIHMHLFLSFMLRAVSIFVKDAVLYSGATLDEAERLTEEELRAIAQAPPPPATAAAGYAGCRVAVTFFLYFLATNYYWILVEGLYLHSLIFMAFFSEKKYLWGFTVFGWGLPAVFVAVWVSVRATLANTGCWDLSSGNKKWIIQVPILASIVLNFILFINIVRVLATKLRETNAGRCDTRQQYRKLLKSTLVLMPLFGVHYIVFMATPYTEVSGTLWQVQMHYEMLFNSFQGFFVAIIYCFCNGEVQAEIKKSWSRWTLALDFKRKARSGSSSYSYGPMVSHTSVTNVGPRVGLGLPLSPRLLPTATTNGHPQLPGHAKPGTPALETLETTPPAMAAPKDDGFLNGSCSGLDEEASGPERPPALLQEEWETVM
Sequence of N-terminal Xaa-Pro-Lys N-methyltransferase 1 (Homo sapiens) (Q9BV86 whole entry, looked up): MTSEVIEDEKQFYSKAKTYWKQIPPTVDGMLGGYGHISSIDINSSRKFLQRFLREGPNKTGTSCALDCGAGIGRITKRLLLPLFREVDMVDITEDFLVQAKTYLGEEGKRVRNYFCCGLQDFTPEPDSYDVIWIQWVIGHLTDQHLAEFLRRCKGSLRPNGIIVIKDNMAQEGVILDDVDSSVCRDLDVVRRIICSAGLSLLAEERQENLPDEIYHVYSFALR
Sequence of Glutathione peroxidase 1 (Homo sapiens) (P07203 whole entry, looked up): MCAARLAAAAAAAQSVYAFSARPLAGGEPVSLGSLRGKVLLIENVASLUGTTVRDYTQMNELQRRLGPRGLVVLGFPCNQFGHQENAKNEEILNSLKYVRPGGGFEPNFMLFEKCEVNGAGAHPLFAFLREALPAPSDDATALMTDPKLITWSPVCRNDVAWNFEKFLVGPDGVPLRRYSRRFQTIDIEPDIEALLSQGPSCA
Sequence of Phenylethanolamine N-methyltransferase (Homo sapiens) (P11086 whole entry, looked up): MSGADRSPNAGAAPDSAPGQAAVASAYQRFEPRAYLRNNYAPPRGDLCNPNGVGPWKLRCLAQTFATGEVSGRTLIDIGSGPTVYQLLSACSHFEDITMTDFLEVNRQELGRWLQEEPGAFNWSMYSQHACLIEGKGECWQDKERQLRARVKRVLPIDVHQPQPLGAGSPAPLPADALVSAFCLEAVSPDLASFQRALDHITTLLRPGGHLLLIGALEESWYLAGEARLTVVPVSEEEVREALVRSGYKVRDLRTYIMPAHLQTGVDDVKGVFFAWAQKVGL
Sequence of Calcium and integrin-binding protein 1 (Homo sapiens) (Q99828 whole entry, looked up): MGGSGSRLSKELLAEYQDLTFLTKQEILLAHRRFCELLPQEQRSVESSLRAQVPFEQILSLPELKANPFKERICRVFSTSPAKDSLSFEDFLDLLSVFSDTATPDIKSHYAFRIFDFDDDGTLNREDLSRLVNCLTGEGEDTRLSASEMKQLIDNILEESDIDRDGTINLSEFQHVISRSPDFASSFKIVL
Sequence of Arylsulfatase A (Homo sapiens) (P15289 whole entry, looked up): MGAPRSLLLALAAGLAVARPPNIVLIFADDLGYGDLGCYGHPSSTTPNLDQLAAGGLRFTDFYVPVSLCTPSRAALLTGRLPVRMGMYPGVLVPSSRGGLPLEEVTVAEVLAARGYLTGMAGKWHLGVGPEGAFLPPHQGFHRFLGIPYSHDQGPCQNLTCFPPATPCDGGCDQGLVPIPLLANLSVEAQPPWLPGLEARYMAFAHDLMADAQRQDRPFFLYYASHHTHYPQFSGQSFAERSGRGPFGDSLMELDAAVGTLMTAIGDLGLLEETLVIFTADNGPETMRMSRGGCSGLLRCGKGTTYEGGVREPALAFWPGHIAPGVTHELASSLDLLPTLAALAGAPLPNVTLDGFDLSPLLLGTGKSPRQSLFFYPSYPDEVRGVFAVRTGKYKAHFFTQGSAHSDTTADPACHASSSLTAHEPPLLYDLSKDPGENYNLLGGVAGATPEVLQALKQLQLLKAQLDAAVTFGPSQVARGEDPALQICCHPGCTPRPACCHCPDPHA
Sequence of Single-stranded DNA cytosine deaminase (Homo sapiens) (Q9GZX7 whole entry, looked up): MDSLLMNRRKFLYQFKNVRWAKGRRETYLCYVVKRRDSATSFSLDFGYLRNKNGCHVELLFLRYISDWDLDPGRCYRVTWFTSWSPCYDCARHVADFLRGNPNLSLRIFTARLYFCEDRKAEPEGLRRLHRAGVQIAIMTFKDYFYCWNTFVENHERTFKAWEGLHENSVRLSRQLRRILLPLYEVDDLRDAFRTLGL
Sequence of Papain (Carica papaya) (P00784 whole entry, looked up): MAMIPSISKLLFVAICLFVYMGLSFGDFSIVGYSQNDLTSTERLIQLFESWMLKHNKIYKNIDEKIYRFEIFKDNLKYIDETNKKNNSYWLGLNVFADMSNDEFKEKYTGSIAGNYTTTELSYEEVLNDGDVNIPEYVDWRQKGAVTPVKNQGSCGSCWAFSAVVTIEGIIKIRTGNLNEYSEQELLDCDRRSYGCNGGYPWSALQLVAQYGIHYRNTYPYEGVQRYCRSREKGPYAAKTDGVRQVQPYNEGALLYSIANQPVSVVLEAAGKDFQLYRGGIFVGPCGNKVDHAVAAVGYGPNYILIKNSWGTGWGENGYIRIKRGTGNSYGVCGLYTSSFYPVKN
Sequence of Catechol O-methyltransferase (Homo sapiens) (P21964 whole entry, looked up): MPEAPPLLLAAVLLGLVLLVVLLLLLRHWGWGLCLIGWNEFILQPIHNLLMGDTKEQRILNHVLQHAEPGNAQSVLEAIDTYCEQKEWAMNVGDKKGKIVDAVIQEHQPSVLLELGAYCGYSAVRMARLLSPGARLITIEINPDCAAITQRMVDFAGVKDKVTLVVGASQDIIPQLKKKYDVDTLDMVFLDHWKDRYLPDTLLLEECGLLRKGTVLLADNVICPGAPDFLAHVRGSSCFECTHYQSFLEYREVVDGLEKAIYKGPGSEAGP

Oc1cc2c(c(Cl)c1O)CCNCC2c1ccccc1 (centres undefined)
inactive: outcome [1] | Potency [2] | outcome [3] | outcome [4] | Potency [5] | outcome [6] | outcome [7] | outcome [8] | Potency [9] | Potency [10] | Potency [11] | outcome [12] | outcome [13] | Potency [14] | outcome [15] | Potency [17] | outcome [18] | outcome [19] | Potency [20] | outcome [21] | Potency [22] | Potency (Papain (Carica papaya)) | Potency [27] | Potency [28]
active: Potency [16] 39.8 µM
7.26%: activity [26]
2.7%: activity change, negative = inhibition [24]
-10.3%: activity [25]
72.9%: activity [23]
